Consider 15 compounds from ChEMBL document CHEMBL1961873, “Compounds: GSK PKIS; Assays: Nanosyn kinase panel” (2012).

For orientation: inhibition means the change of the read-out against control, counted positive when it falls.
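Further: values are mean percent inhibition of GSK3B activity, from the GSK Published Kinase Inhibitor Set (PKIS) screening dataset.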

Glycogen synthase kinase-3 beta (Homo sapiens), sequence (P49841 whole entry, looked up): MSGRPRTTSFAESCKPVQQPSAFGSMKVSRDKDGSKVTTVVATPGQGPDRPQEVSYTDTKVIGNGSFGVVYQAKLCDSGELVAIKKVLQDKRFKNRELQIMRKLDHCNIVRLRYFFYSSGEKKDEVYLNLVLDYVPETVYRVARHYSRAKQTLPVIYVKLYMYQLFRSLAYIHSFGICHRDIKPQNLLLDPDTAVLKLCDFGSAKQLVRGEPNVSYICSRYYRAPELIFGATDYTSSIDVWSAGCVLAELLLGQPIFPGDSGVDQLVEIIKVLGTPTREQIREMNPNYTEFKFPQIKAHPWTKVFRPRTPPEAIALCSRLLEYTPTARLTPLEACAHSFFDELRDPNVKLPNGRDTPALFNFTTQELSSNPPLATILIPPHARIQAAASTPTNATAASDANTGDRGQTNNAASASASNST

The assay addresses Glycogen synthase kinase-3 beta (Homo sapiens) (UniProt P49841). The following applies: at 0.1 µM.
Consider `COc1cc2ncn(-c3cc(OCc4ccccc4C(F)(F)F)c(C(N)=O)s3)c2cc1OC`, for which the inhibition is -0.65%.

As to `CCn1c(-c2nonc2N)nc2c(N3CCCC3)nccc21`, the inhibition amounted to 2%.

Take `COc1ccc(-c2coc3ncnc(N)c23)cc1`: the inhibition was determined as 0.71%.

Consider `Nc1nc(-c2ccc3c(c2)C(=Cc2cc(Br)c(O)c(Br)c2)C(=O)N3)cs1`, for which the inhibition turned out to be 0.83%.

For `CS(=O)(=O)CCN(CC#N)Cc1ccc(-c2ccc3ncnc(Nc4ccc(OCc5cccc(F)c5)c(Cl)c4)c3c2)o1`, the inhibition is -2.26%.

As to `COc1ccc(-c2nn3ncccc3c2-c2ccnc(Nc3ccc(Cl)c(C(F)(F)F)c3)n2)cc1`, the inhibition came out at 1.3%.

`Cc1ccc(NC(=O)c2ccnc(N3CCCC3)c2)cc1-c1ccc(C(=O)NCC2CC2)cc1`: the inhibition came out at 0.07%.

As to `CC(C)=Cc1cccc2c1/C(=N/Nc1ccc(S(N)(=O)=O)cc1)C(=O)N2`, the inhibition was found to be 7.42%.

Take `COc1cc2ncn(-c3cc(O[C@@H](C)c4ccccc4Cl)c(C(N)=O)s3)c2cc1OC`: the inhibition is 2.25%.

For the compound `CCCN1CCC(Oc2cc(Nc3nc(Nc4cccc(F)c4C(N)=O)c4cc[nH]c4n3)c(OC)cc2Cl)CC1`, the inhibition stood at 3.22%.

For `Cc1nnc(-c2ccc(C)c(-c3ccc(C(=O)Nc4cccc(C#N)c4)cc3)c2)o1`, the inhibition stood at 2.45%.

With `NS(=O)(=O)c1ccc(N/N=C2\C(=O)Nc3ccc(C(=O)NCCc4c[nH]cn4)cc32)cc1`, the inhibition came out at 51%.

For the compound `CC1=C(C(=O)Nc2ccc3[nH]ncc3c2)C(c2ccc3ccccc3c2)CC(=O)N1` (stereo not given), the inhibition came to 2.72%.

For `NCc1ccc(-c2nc(-c3ccc(Cl)c(O)c3)c(-c3ccncc3)[nH]2)cc1`, the inhibition was determined as 16.9%.

Turning to `COc1cc(C=NNc2ncnc3c2cnn3-c2ccccc2)ccc1O`, the inhibition was determined as 41.6%.
